# Compound activity from PubChem BioAssay.
# UCHL1 inh: blocks human UCHL1 ubiquitin-rhodamine cleavage | AID 1645859 | purified UCHL1, Ub-rhodamine cleavage fluorescence | P09936 | inhibition, % at 20 µM | hit rate 0.2% among 47,000
# USP10 inh: blocks human USP10 ubiquitin-rhodamine cleavage; Q14694; purified USP10, Ub-rhodamine fluorescence, 60 min; inhibition, % at 20 µM; hit rate 1.1% among 47,000; AID 1645856
# USP17 block: blocks human USP17 ubiquitin-rhodamine cleavage; purified USP17, Ub-rhodamine cleavage fluorescence, 3 h; inhibition, % at 50 µM; A8MUK1; hit rate 6.5% among 47,000
# USP8 inh: human USP8 deubiquitinase inhibition. P40818. purified USP8, Ub-rhodamine cleavage fluorescence, 30 min. inhibition, % at 20 µM. hit rate 4.2% among 47,000
# USP7 inh: inhibitors of human USP7 deubiquitinase | inhibition, % at 20 µM | AID 1645854 | hit rate 0.3% among 47,000 | purified USP7, Ub-rhodamine cleavage fluorescence | Q93009
# OTUD3 block: human OTUD3 deubiquitinase inhibition; purified OTUD3, Ub-rhodamine fluorescence, 2 h; inhibition, % at 25 µM; hit rate 0.7% among 47,000; AID 1645858
# Target sequence (Q5T2D3 whole entry, looked up): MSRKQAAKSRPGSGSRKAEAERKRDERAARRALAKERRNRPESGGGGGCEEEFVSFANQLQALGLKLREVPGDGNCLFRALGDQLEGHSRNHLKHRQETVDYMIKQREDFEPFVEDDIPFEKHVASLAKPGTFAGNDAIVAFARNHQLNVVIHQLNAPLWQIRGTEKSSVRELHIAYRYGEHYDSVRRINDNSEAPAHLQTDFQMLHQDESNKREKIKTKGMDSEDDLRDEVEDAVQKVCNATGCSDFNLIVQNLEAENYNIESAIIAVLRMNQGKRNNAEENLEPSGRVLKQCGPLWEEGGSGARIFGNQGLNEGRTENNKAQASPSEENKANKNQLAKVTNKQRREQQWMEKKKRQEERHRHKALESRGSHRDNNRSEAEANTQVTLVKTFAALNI
# An asterisk follows results filed as active; / = no result shown. This is a sample that favours compounds with a hit; in the whole collection about 9.2% have one here. No stated cut-off is given here; in the data, active means inhibition above about 30%; inactive means the rest.
SMILES,UCHL1 inh,USP10 inh,USP17 block,USP8 inh,USP7 inh,OTUD3 block
O=C(Cn1c(=O)[nH]c2c(-c3ccc(F)cc3)c[nH]c2c1=O)NCc1ccc(F)cc1,1,12,10,32*,13,1
CCOC(=O)c1c(NC(=O)CN2CCOCC2)sc(Cc2ccc3c(c2)OCO3)c1C,6,3,-11,-18,7,2
Cc1sc(NC(=O)c2ccc(S(=O)(=O)N3CCc4ccccc4C3)cc2)c(C(N)=O)c1C,5,0,8,-23,5,4
CC(C)N(C(=O)Cn1c(=O)[nH]c2ccccc21)c1ccccc1,1,6,58*,19,5,7
CC(NC(=O)COCc1cc(-c2ccc(F)cc2)on1)c1ccccc1 (configuration not stated),4,4,0,12,-6,2
O=C(CCc1nc(-c2cnccn2)no1)N1CCc2ccccc2C1,-1,4,22,57*,2,-7
CNc1nc(C2CCCN2C(C)=O)nc2c1CCN(Cc1ccc3ncccc3c1)C2 (configuration not stated),-68,-6,-66,1,-85,-70
CC(C)=CCc1c2c(c3occ(-c4ccc(O)cc4)c(=O)c3c1O)C=CC(C)(C)O2,10,30,91*,17,2,44*
CCCCc1nc2sc3c(SCC(=O)Nc4ccc(OC)cc4)ncnc3c2c2c1CCC2,1,0,25,16,3,15
CNc1cccc(C2CN(C(=O)c3ccc4nc[nH]c4c3)CCO2)n1 (configuration not stated),1,-1,-7,6,2,12
NS(=O)(=O)c1ccc(CCNCc2ccc(-c3cccc(C(=O)O)c3)o2)cc1,6,3,-38,6,-34,11
COc1ccccc1OCCCn1c(CNC(=O)c2ccco2)nc2ccccc21,0,1,-4,3,-4,-8
COCCn1c(SCC(=O)c2ccc(F)cc2)nc2ccccc21,0,3,36*,-5,-10,23
COc1ccc(CNS(=O)(=O)c2cc3n(c2)CCCNC3=O)cc1,-1,0,-21,-17,-11,-2
COc1ccc(CCN2COc3c(cc(Cl)c4cccnc34)C2)cc1OC,31*,19,93*,97*,-27,10
O=C(NCc1ccc(Cl)cc1)N1CCc2ccccc2C1,-2,2,27,10,-52,0
COc1ccc(NC(=O)c2cccc(-c3nc(-c4ccccc4)no3)c2)c(OC)c1,0,4,/,23,5,4
COCCn1cnc2c1c(=O)n(CC(=O)NCc1ccccc1OC)c(=O)n2Cc1ccccc1,1,6,31*,21,2,17
Cc1ccc(S(=O)(=O)Nc2ccccc2C(=O)Nc2nc3ccc(Br)cc3s2)cc1,53*,93*,97*,95*,89*,84*
CC(C)(C)c1ccc(C(=O)OCC(=O)Nc2ccc3c(c2)OCO3)cc1,3,2,-7,12,9,7
CC(C)c1ccc(C2c3[nH]c4ccccc4c3C[C@H]3C(=O)N(c4ccccc4C(=O)NCC4CCCO4)C(=O)N23)cc1 (some centres not stated),-9,-1,-80,-32,-13,-65
COc1ccc(CNS(=O)(=O)c2ccc3[nH]c(=O)ccc3c2)cc1,0,0,47*,1,3,1
COc1ccc(NC(=O)CN2CC(C)Sc3ccccc32)cc1 (configuration not stated),1,-4,28,44*,2,-2
Cc1sc(NC(=O)CN2CCc3ccccc3C2)nc1-c1ccc2c(c1)CCN2C(=O)C(C)C,-17,-10,-5,47*,-24,-48
Cc1ccccc1-c1noc(Cn2c(=O)[nH]c3cc4c(cc3c2=O)OCO4)n1,-4,-5,-9,-8,-1,-21
SMILES,UCHL1 inh,USP10 inh,USP17 block,USP8 inh,USP7 inh,OTUD3 block
CC1(C)Cc2c(sc3nc(Cc4ccccc4)nc(SCC(=O)Nc4ccccc4)c23)CO1,3,7,35*,9,6,26
CCOc1ccc(NC(=O)CSC2=NC3(CCCC3)Nc3ccccc32)cc1,1,0,30*,-2,0,-4
COc1ccc2cc3c(nc2c1)OC(=O)N(Cc1ccc(F)cc1)C3,-1,1,20,-37,7,2
COc1ccc(C2CN3C(=O)c4c(ccc(OC)c4OC)C3c3[nH]c4ccccc4c32)cc1 (configuration not stated),-24,-4,-166,-233,-34,-192
Cc1ccc(S(=O)(=O)c2nnn3c2nc(N2CCN(c4cc(C)ccc4C)CC2)c2ccccc23)cc1,5,1,12,9,8,10
O=C(O)c1cc(-c2ccccc2)n[nH]1,-1,-1,0,-122,1,-9
COc1ccccc1CNC(=O)CCn1c(=O)c2ccccc2n(Cc2ccccc2C#N)c1=O,1,4,40*,2,5,13
Cn1ccc2ccn(CC(=O)Nc3cccc(Cl)c3)c(=O)c21,1,1,21,1,/,0
O=C(Cn1nc(-c2ccco2)ccc1=O)Nc1cccc(Br)c1,4,4,37*,1,0,13
Cc1ccc(CNC(=O)c2cc3occc3c(Nc3ccccc3)n2)cc1,-4,-1,49*,57*,-6,-16
CCOc1nc2cccnc2n(CC(=O)Nc2ccccc2CC)c1=O,-2,-12,-20,-11,1,-45
COc1ncccc1CN(C)C(=O)Cc1c[nH]c2ccccc12,2,0,0,-1,1,2
Cc1ccc(C(=O)NCCc2nc(-c3ccc4c(c3)OCO4)n[nH]2)cc1F,2,1,47*,32*,-13,8
COc1ccc(C)cc1NC(=O)CSc1nc(C)nc2c1oc1ccccc12,-14,-6,52*,-14,-10,13
COc1cc(Cl)ccc1Nc1ncc(C(=O)Nc2ccc3c(c2)OCO3)c2ccccc12,2,6,15,39*,9,19
CCOc1ccc2cc3c(nc2c1)OC(=O)N(Cc1ccc(OC)cc1)C3,4,19,27,77*,14,21
O=C(c1ccc(Cl)cc1)[C@@H]1[C@H](C(=O)OC(c2ccccc2)c2ccccc2)N2c3ccccc3C=CC2[C@@]12C(=O)Nc1ccccc12 (some centres not stated),-15,-4,-11,52*,-15,-38
Cc1cccc(NC(=O)Cn2c(N3CCOCC3)nc3cc(C)n(C)c3c2=O)c1,-1,-2,47*,10,-2,-1
Cc1cccc(NC(=O)C2CCCN(C(=O)c3cc(-c4ccccn4)n[nH]3)C2)c1 (configuration not stated),0,4,-55,-224,1,3
